Paper PMC5540273 (PLoS ONE, 2017)

What was measured:
Conditions in all cases: concentration: 1 μM,replicates: in singlicate; n = 1
[1] = system: TNNI3K
[2] = system: T1, TRKA
T1 construct: gene NTRK1

[3] = system: TRKB
[4] = system: T2, TRKC
T2 construct: gene NTRK3

[5] = system: TRPM6
[6] = system: TSSK1B
[7] = system: TSSK3
[8] = system: TTK
[9] = system: TXK
[10] = system: TYK2(JH1domain-catalytic)
[11] = system: TYK2(JH2domain-pseudokinase)
[12] = system: TYRO3
[13] = system: ULK1
[14] = system: ULK2
[15] = system: ULK3
[16] = system: T3, VEGFR2
T3 construct: gene KDR

[17] = system: T4, VPS34
T4 construct: gene PIK3C3

[18] = system: VRK2
[19] = system: WEE1
[20] = system: WEE2
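Also: KINOMEscan kinase panel screen.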

Row | SMILES | %Inh [1] [%] | %Inh [2] [%] | %Inh [3] [%] | %Inh [4] [%] | %Inh [5] [%] | %Inh [6] [%] | %Inh [7] [%] | %Inh [8] [%] | %Inh [9] [%] | %Inh [10] [%] | %Inh [11] [%] | %Inh [12] [%] | %Inh [13] [%] | %Inh [14] [%] | %Inh [15] [%] | %Inh [16] [%] | %Inh [17] [%] | %Inh [18] [%] | %Inh [19] [%] | %Inh [20] [%]
1 | COC(=O)c1cccc(NC(=O)NC2CCN(c3ccnc(Nc4cc(OC)c(OC)c(OC)c4)n3)C2)c1 (centres unmarked) [GSK1379767] | 0 | 97.1 | 81 | 95.6 | 0 | 9 | 13 | 0 | 0 | 40 | 18 | 0 | 0 | 0 | 58 | 15 | 0 | 25 | 8 | 0
2 | O=C(Nc1ccccc1)c1cccc(Oc2ccc3nccn3n2)c1 | 2 | 0 | 0 | 21 | 0 | 0 | 0 | 0 | 0 | 5 | 18 | 29 | 0 | 0 | 0 |  | 6 | 0 | 0 | 0
3 | CCN1CCN(CCCC(=O)Nc2n[nH]c3nc(-c4ccc(O)cc4)c(Br)cc23)CC1 [SB-731579] | 0 | 38 | 2 | 0 | 0 | 0 | 0 | 0 | 0 | 52 | 0 | 0 | 0 | 0 | 6 | 0 | 0 | 69 | 0 | 29
4 | Cc1ccc(CC(=O)N2CCc3cc(-c4cn(C)c5ncnc(N)c45)ccc32)cc1 [GSK2634758] | 0 | 10 | 34 | 29 | 5 | 6 | 13 | 0 | 8 | 0 | 17 | 0 | 11 | 35 | 6 | 0 | 0 | 19 | 0 | 0
5 | CCCC(=O)Nc1n[nH]c2ncccc12 [SB-601436] | 0 | 0 | 6 | 28 | 2 | 0 | 0 | 0 | 0 | 0 | 0 | 0 | 0 | 18 | 0 | 0 | 0 | 0 | 0 | 0
6 | CCn1c(-c2nonc2N)nc2cncc(Br)c21 [SB-738004] | 0 | 56 | 20 | 44 | 0 | 0 | 25 | 0 | 0 | 58 | 18 | 0 | 14 | 13 | 3 | 37 | 36 | 35 | 13 | 0
7 | CN1CCN(CCCNc2nccc(-c3c(-c4ccc(F)cc4)nn4cc(C(N)=O)ccc34)n2)CC1 [GW622475] | 3 | 43 | 10 | 6 | 23 | 18 | 24 | 8 | 47 | 0 | 40 | 0 | 8 | 0 | 0 | 9 | 19 | 0 | 2 | 0
8 | NC(=O)c1ccc(-c2cc3ncnc(SCC(=O)O)c3s2)cc1 | 0 | 54 | 35 | 0 | 0 | 0 | 0 | 13 | 0 | 2 | 42 | 0 | 0 | 0 | 11 | 0 | 0 | 0 | 0 | 0
9 | OCCn1cc(-c2cnc3nnn(Cc4ccc5ncccc5c4)c3n2)cn1 | 0 | 0 | 0 | 0 | 0 | 0 | 0 | 0 | 0 | 0 | 0 | 0 | 0 | 0 | 0 | 0 | 17 | 0 | 0 | 0
10 | CN(c1ccc2c(c1)nc(NCc1ccc(F)cc1)n2C)c1ccnc(Nc2ccc(CS(C)(=O)=O)cc2)n1.Cl [GW813244] | 11 | 0 | 7 | 0 | 24 | 0 | 4 | 0 | 80 | 36 | 12 | 4 | 28 | 13 | 21 | 98.3 | 30 | 6 | 0 | 7
11 | O=C(Nc1cccc(C(F)(F)F)c1)c1cccc(Oc2ccc3nccn3n2)c1 | 35 | 0 | 22 | 50 | 0 | 0 | 16 | 0 | 7 | 23 | 44 | 2 | 2 | 10 | 23 |  | 35 | 0 | 13 | 7
12 | COc1cc(Nc2nccc(N3CCC(NC(=O)c4cccc(C#N)c4)C3)n2)cc(OC)c1OC (centres unmarked) [GSK1379751] | 14 | 60 | 53 | 64 | 0 | 10 | 7 | 0 | 9 | 72 | 55 | 0 | 12 | 0 | 96.7 | 0 | 0 | 0 | 0 | 0
13 | O=C(Nc1ccc(Oc2ccc3nc(NC(=O)C4CC4)cn3n2)c(F)c1)c1cccn(-c2ccccc2)c1=O | 12 | 87 | 80 | 20 | 0 | 0 | 0 | 10 | 69 | 0 | 0 | 74 | 0 | 0 | 0 | 98.2 | 44 | 0 | 14 | 0
14 | CSc1nccc(-c2c(-c3ccc(F)cc3)ncn2CCCN2CCOCC2)n1.Cl [SB-217146] | 0 | 0 | 0 | 0 | 10 | 0 | 0 | 0 | 0 | 13 | 22 | 0 | 12 | 36 | 14 | 7 | 16 | 30 | 0 | 1
15 | CC(C)c1nc(-c2cccc(NS(=O)(=O)c3ccccc3)c2)c(-c2ccnc(Nc3ccc4c(c3)CN(C)CC4)n2)s1 [GSK1649598] | 85 | 65 | 41 | 0 | 68 | 16 | 0 | 23 | 71 | 55 | 28 | 79 | 42 | 67 | 48 | 90.1 | 0 | 0 | 0 | 0
16 | CCn1c(-c2nonc2N)nc2cncc(CNC3CCNCC3)c21.Cl [SB-747651] | 4 | 0 | 43 | 24 | 21 | 55 | 6 | 0 | 16 | 31 | 47 | 0 | 17 | 0 | 6 | 0 | 0 | 9 | 8 | 7
17 | COC(=O)Nc1nc2cc(Oc3ccc(NC(=O)Nc4cc(C(F)(F)F)ccc4Cl)cc3)ccc2[nH]1.Cl [GW697465] | 88 | 100 | 99.7 | 99.8 | 0 | 0 | 10 | 1 | 0 | 14 | 30 | 3 | 17 | 0 | 10 | 64 | 35 | 4 | 8 | 11
18 | Cc1ccc(Nc2ccnc(Nc3ccc4c(c3)CS(=O)(=O)C4)n2)cc1O.Cl [GW579362] | 70 | 100 | 91.7 | 78 | 25 | 1 | 27 | 81 | 90 | 96.9 | 99.5 | 79 | 55 | 2 | 99.5 | 93.6 | 76 | 0 | 50 | 98.3
19 | Cc1ccn2nc(-c3ccc(F)cc3)c(-c3ccncc3)c2c1.Cl [GW457859] | 0 | 6 | 39 | 24 | 14 | 0 | 0 | 0 | 20 | 26 | 25 | 0 | 0 | 0 | 0 | 19 | 51 | 0 | 7 | 0
20 | Cc1ccc(C(=O)Nc2ccc(Oc3ccc4nc(NC(=O)C5CC5)cn4c3)c(F)c2)c(=O)n1-c1ccccc1 | 24 | 100 | 99.9 | 99 | 0 | 12 | 0 | 17 | 76 | 20 | 0 | 81 | 0 | 0 | 7 | 99.1 | 43 | 0 | 0 | 0
